HPGD block: qHTS Assay for Inhibitors of HPGD (15-Hydroxyprostaglandin Dehydrogenase) | AID 894, 2007 | Potency, µM, for inactives: at the top dose activity change, negative = inhibition, hits mostly inhibitors | purified HPGD, NADH fluorescence kinetic, PGE2 substrate | 15-hydroxyprostaglandin dehydrogenase [NAD(+)] (Homo sapiens), P15428 | 4.3% of 150,000 active; further: on the % scale 0 is the no-effect control and ±100 the full control effect
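20 nM HPGD preincubated 15 min at room temperature with compound in 50 mM Tris-HCl pH 8, 0.01% Tween 20. Started with 1 mM NAD+ and 30 uM prostaglandin E2; NADH fluorescence (360/450 nm) read 5 times over 30-s intervals, last minus first.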
LMNA splice mod: qHTS Assay for Modulators of Lamin A Splicing; HeLa LMNA splicing GFP/RFP minigene ratio, 48 h; Potency, µM (titrated, usually from 46.1 µM), for inactives: at the highest dose ratio change, negative = inhibition, hits mostly inhibitors; 0.01% of 200,000 active; active means well fitted inhibition curve with a large enough effect in the signal ratio, with a control signal flat, not every such curve was filed as active; inconclusive means small, poorly fitted or top-dose-only effect, or effect the other way, or a change in a side signal; the % refers to the signal ratio; further: on the % scale 0 is the no-effect control and ±100 the full control effect
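S3 HeLa cells stably expressing lamin A-EGFP splicing minigene plus DsRed2, 600 cells/well, 48 h compound exposure at 37C. Laser-scanning cytometry; analysed as GFP (500-530 nm)/RFP (575-640 nm) total intensity ratio; 0.5% DMSO vehicle.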
HTT aggregate: qHTS Multiplex Assay to Identify Dual Action Probes in a Cell Model of Huntington: Aggregate Formation (GFP). PC12 HttQ103-GFP aggregates, Acumen cytometry, 40 h. Potency, µM (titrated, usually from 46.1 µM), for inactives: top-dose activity change, negative = inhibition, actives largely listed as inhibitors. 1.1% of 220,000 active; active means well fitted curve in the direction sought with a large enough effect; inconclusive means small, poorly fitted or top-dose-only effect, or another doubt; inactive means no such curve, though single readings can be large; an effect the other way counts as inactive or inconclusive; further: on the % scale 0 is the no-effect control and ±100 the full control effect; nearly all actives have a fitted effect of over 60% in size
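PC12 cells stably carrying ecdysone-inducible HTT exon 1 Q103–GFP were induced with tebufenozide (100 nM final) and treated with library compounds in titration. GFP aggregates in lysates were counted by laser scanning cytometry.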
KDM4E inh: qHTS Assay for Inhibitors of Human Jumonji Domain Containing 2E (JMJD2E); Potency, µM (series often up to 57.1 µM), for inactives: at the highest dose activity change, negative = inhibition, hits mostly inhibitors; 1.6% of 230,000 active; JMJD2E catalytic domain, FDH-coupled NADH fluorescence (FDH is formaldehyde dehydrogenase);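 further: 0% = wells with enzyme and -100% = buffer wells without enzyme; nearly all actives have a fitted effect of over 50% in size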
HTT cytoprotect: qHTS Multiplex Assay to Identify Dual Action Probes in a Cell Model of Huntington: Cytoprotection (ATP); PC12 HTT-Q103 induced, cytoprotection, ATP luminescence, 40 h; AID 1471, 2008; 0.14% of 230,000 active; Potency, µM (top dose mostly 56.4 µM), without a hit: cytoprotection (ATP increase), actives largely listed as activators; active means well fitted curve in the direction sought with a large enough effect; inconclusive means small, poorly fitted or top-dose-only effect, or another doubt; inactive means no such curve, though single readings can be large; an effect the other way counts as inactive or inconclusive; further: % of control where 0% means no effect; nearly all actives have a fitted effect of over 45% in size
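Stable PC12 Q103-GFP cells in serum-supplemented, phenol red-free DMEM; induction by tebufenozide at 100 nM final; compound dose series; cell viability quantified luminescently from ATP.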
ALDH1A1 inh: qHTS Assay for Inhibitors of Aldehyde Dehydrogenase 1 (ALDH1A1); Purified ALDH1A1, NADH fluorescence, propionaldehyde substrate; Potency, µM (doses to about 75.3 µM), for inactives: at the highest dose activity, negative = inhibition, most hits filed as inhibitors; 7.3% of 220,000 active; AID 1030, 2008;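 further: plate controls were no enzyme wells and a reference inhibitor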
Target sequence (P00352 whole entry, looked up): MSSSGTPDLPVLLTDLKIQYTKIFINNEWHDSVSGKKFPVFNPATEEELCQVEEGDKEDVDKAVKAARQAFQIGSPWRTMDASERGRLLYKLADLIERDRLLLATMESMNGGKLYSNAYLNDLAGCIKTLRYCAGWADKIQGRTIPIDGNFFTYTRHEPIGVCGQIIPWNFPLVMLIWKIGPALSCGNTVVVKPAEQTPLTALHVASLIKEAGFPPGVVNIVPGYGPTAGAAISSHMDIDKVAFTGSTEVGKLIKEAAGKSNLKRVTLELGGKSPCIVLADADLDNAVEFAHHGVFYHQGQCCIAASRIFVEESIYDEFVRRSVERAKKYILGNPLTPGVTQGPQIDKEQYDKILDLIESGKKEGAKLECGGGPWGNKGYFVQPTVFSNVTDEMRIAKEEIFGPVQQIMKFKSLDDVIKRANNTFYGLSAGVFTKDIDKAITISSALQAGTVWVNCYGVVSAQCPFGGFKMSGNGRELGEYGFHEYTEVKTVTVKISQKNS
An asterisk follows results filed as active; [ ] = another dose, or the depositor's remark. A selection: hits, their analogues and other compounds. The true share with any hit is near 9.2%. Unless noted, the call rests on the fitted dose curve; in most records, active means well fitted inhibition curve with a large enough effect (not every such curve was filed as active); inconclusive means small, poorly fitted or top-dose-only effect, or another doubt; inactive means no such curve, though single readings can be large or run the other way. Potency means the concentration at half of the fitted maximal effect.

For CCN(CC)c1ccc(C(=O)N/N=C/c2ccccc2OC(F)F)cc1 the results were LMNA splice mod inconclusive, HTT aggregate 10µM*, KDM4E inh inconclusive, HTT cytoprotect 17%[10 µM] and ALDH1A1 inh -5%.
For COc1ccccc1NC(=S)NCc1ccccn1 the results were HPGD block -4%, LMNA splice mod -3%, HTT aggregate 22%, KDM4E inh -10%, HTT cytoprotect 10%[10 µM] and ALDH1A1 inh -6%.
For O=C1c2ccccc2S(=O)(=O)N1CC(O)Cn1ccc2ccccc21 (stereo unspecified) the results were HPGD block -19%, LMNA splice mod 10%, HTT aggregate 7%, KDM4E inh 0%, HTT cytoprotect 21% and ALDH1A1 inh 13µM*.
FC(F)(F)c1cccc(NC(=S)NNC(=S)Nc2cccc(C(F)(F)F)c2)c1 was read as HTT aggregate -5%[9.22 µM], KDM4E inh -1%, HTT cytoprotect -2%[10 µM] and ALDH1A1 inh 1.6µM*.
For COc1ccc(C(=O)NCc2ccc3c(c2)CCO3)cc1 the results were HTT aggregate -10%[9.22 µM], KDM4E inh 2% and HTT cytoprotect 1%[10 µM].
Screening Cc1ccc2cc(C3C(C#N)=C(N)Oc4c3ccc3cccnc43)c(=O)[nH]c2c1 (stereo unspecified) returned HPGD block -26%, LMNA splice mod inconclusive, HTT aggregate 2.5µM*, KDM4E inh inconclusive, HTT cytoprotect -58% and ALDH1A1 inh inconclusive.
`COc1ccc(NC(=O)CNc2cccc(C#N)c2)cc1Cl` gave HPGD block -21%, LMNA splice mod 6%, HTT aggregate 5%, KDM4E inh -13%, HTT cytoprotect 3% and ALDH1A1 inh inconclusive.
`Cc1ccc(S(=O)(=O)NC(=O)c2cccn2C)cc1` gave HPGD block -13%, LMNA splice mod 10%, HTT aggregate 17%, KDM4E inh 1%, HTT cytoprotect -3% and ALDH1A1 inh -7%.
Cc1[nH][nH]c(=O)c1C(c1c(C)[nH][nH]c1=O)c1cn(C)c2ccccc12 was read as HTT aggregate 14%[9.22 µM], KDM4E inh 9%, HTT cytoprotect 9%[10 µM] and ALDH1A1 inh inconclusive.
Screening N#CC(c1ccc(O)cc1)N1CCOCC1 (stereo unspecified) returned HPGD block -6%, LMNA splice mod 0%, HTT aggregate 14%, KDM4E inh -6%, HTT cytoprotect 2%[1.9 µM] and ALDH1A1 inh 7.9µM*.
For CCOC(=O)N1CCN(C(=O)CSc2ccc3nnc(-c4ccncc4)n3n2)CC1 the results were HTT aggregate -8%, KDM4E inh inconclusive, HTT cytoprotect -36% and ALDH1A1 inh -1%.
C#Cc1ccc([C@H]2C=C(C(=O)Nc3ccccc3)O[C@@H](OCc3ccc(CO)cc3)C2)cc1 was read as HTT aggregate -7%[9.22 µM], KDM4E inh -4% and HTT cytoprotect -7%[10 µM].
Screening COc1ccc(C(C)=O)cc1COC(=O)CNC(=O)c1cc(C)cc(C)c1 returned HPGD block -13%, LMNA splice mod -2%, HTT aggregate 8%, KDM4E inh 2%, HTT cytoprotect -8%[1.9 µM] and ALDH1A1 inh 7.9µM*.
For NCC[C@H]1CCC[C@H](CCN)N1 the results were HTT cytoprotect 2%[1.9 µM].
Screening CCCCC(=O)Nc1ccc2c(c1)nc1n2CCSC1 returned HPGD block 32µM*, LMNA splice mod 4%, HTT aggregate -10%, KDM4E inh 13%, HTT cytoprotect -7% and ALDH1A1 inh 18µM*.
